Assay results from the supplement of paper PMC6555819.

System: VDR:RXRa (NR concentration 270 nM, RXRa partner concentration 90 nM)
Experiment: PBM binding z-score (relative to random genomic background probes); higher = stronger binding; sequences stand for … in GC…GCGATTGACAGCGTAGAATGAAGG
Protocol: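 Protein-binding microarray (Agilent 4x180K custom design, double-stranded 60-nt probes: 5' GC cap, 34-nt variable region, 24-nt constant primer region; full probe sequence given). Purified or IVT nuclear receptor:RXRα heterodimers (3:1 NR:RXRα, mostly 270:90 nM) or homodimers were incubated for 1 h in PBS with 2% milk and no ligand, then detected with Alexa488 antibodies. Fluorescence from o1-orientation probes (~5 replicates averaged) was converted to z-scores against 500 random hg19 background probes. Variable regions are seed direct-repeat (DR0–DR5) sites, all their single-nucleotide variants and half-site ablations.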

Sequence | PBM binding z-score
GATACAGGATCAGCTAGAGGCCAGAGTATGGAAA | -0.569
TCTATTAGTTGATTAGGGCAACCTAAACAGCGGA | 0.744
CCAAGTTGGTCAGGAGGTCACACACCGGATATGA | 4.08
GCGACTGGGCCATCAGCAGGTTACCATAACTTAA | -0.599
CCAGACAGGTGGGAAGGTAACTCAGCCTCGATTA | -0.285
CCCACTGGGCCACGAAAGGTCATTGATTCAGTGA | 4.18
ACTAGCAGGCCAAGATTGGGTCACTCAAACAAAG | 0.16
CCTACAGGGTCAGCTAGGCCAGAGTAGGGACGGC | 3.53
TCGGGTAGGTTACCAATGGGGCATTCAGCTTTCT | 0.639
ACTGGTTGGTCAGCTGAGGTCACACACAATTCGG | 4.57
ATCTCTAGGGAAAAGTTCAGTGAATCCCGAGGAT | 0.557
CCGACTGGGGCAAAGTTACCATAACGCACAGCCA | -0.545
CTCGAAAGTTCGTGCTCAGGTGAGTATACCAAAC | 1.71
TCATATAGGTAACACAGGTGAAAGTCGGCATCTA | 1.49
GTACCAAGGTGACTAGGTCGTTGATGAGTAGGCG | 0.346
ATATGTAGGTTAGCTGGGCTCATTCAGACTAGGC | -0.0839
AGAACGAGGGTAATGAGTTGATAGCACGGGTGGC | 3.47
TCATATAGGTAAAGGTGAAAGTCGAACGATATGA | 0.971
CTACCCAGGTGAACAAGGTCGTTGATTACTATTC | 5.31
CGTCCACGGTCAGAGAGGTCAGTGAATGCCGAGT | 4.97

Sequence | PBM binding z-score
ACAGACAGGTGATGAAGCTAACTCAGGCTATCAT | -0.278
CTTCCAAGGTCAATGCTAGGTCAGTGAAAGCATT | 4.72
AGCCAAAGTTCAGGACGAGGTAACGTAAAGCACG | 2.71
AGTCAAAGTTCATCTAGGTAACGTATGATATGCT | 4.91
CCTATTAGTTGACCACAAGGGCAACCGAAGCTCG | 0.807
ACTAGTTGGTCAGCTGAGGTCATACACAATTCGG | 4.73
TCTTTTAGATCAAGCAGGTTAAGAAAGCCTGAGT | 0.762
TCACCAAGGTGAAAGGTCGTTGATGCACGCCTTG | 3.17
CCTTACGGGTCACTCCAGTTTATAGCATCGGAGT | 5.1
CGAACTAGGTCATAGACAGGACAGTGAATAGTAA | 1.78
CCTACTGGGCCAAAAAGGTCATTGCTGCCGATAA | 4.46
GCTAGTTGGTCAGTAAAAGGTCACACAGCGGTCG | 3.95
TCTCGAAGGACACGAAAGGTCAGAGCTCGACATC | 3.06
CCGACTGGGGGAAGGTTACCATAACGCACAGCCA | 0.558
GTACCAAGGTGCATAGGTCGTTGATGAGTAGGCG | 0.717
TCTTGTAGATCAAAGGTTAAGAACGCCGAAGCCT | 1.47
GCTATTAGTGGAAAGGGCAACCGAATGATTCTCG | 0.104
AGTCAAAGTTCAGGACGATGTAACGTAAAGCACG | 2.56
CGACCGAGGGCATGAGTTGATAGCAAATGCCGAT | 1.3
CCGACTGGGACAGAAAGGTTACCATACCATCCGG | 0.351
